From PubChem BioAssay
ARNT-TACC3 inh – disruptors of human ARNT/TACC3 interaction | 0.66% of 390,000 active | inhibition, % at 9.99 µM | AID 623870 | AlphaScreen His-ARNT PAS-B/GST-TACC3 binding, luminescence; TACC3 fragment carries E629A point mutation | Q9Y6A5;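 active means mean inhibition of replicates at least 50% and at least half of replicates each reaching 50%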;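 further: 0% = complete ARNT plus TACC3 wells and 100% = ARNT alone without TACC3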
Cardio protect – protects H9c2 cardiomyocytes from peroxide injury; protection from H2O2 cell death, % at 20 µM; H2O2 injury protection, ATPLite, 2 h; 0.63% of 360,000 active;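 active means compounds giving at least 50% protection of heart cells from peroxide-induced death in the single-dose screen, raw or plate-pattern-corrected value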;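 further: 0% = DMSO wells with peroxide and 100% = DMSO wells without peroxide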
aDG glyco up – increases alpha dystroglycan glycosylation | Pro5-aDG cells, alpha-DG glycosylation AlphaScreen (IIH6); 0% Pro5, 100% B10-LARGE cell signal | activation, % at 10 µM | 0.22% of 360,000 active | AID 624168;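 active means activation of at least 8% versus controls, or a plate z-score of at least 8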;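 further: Pro5 are CHO cells carrying HIG-tagged alpha-DG that lacks glycosylation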
Glyco luc inh – N-linked glycosylation inhibition. D54 ERlucT glycosylation luciferase reporter, 24 h; percent of 100 nM tunicamycin response. reporter increase, % at 12.5 µM. 0.23% of 360,000 active. AID 588692;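 active means mean luciferase reporter signal, scaled so untreated is 0 and the glycosylation-blocking control 100, at or above a set limit in every replicate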;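 further: luciferase carries N-glycosylation sites so blocking glycosylation raises the light; 0% = median of neutral control wells and 100% = median of 100 nM tunicamycin wells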
Vif imaging – blocks HIV Vif function | HEK293T cells, Vif self-association by quenched fluorescence, imaging, 24 h | inhibition, % at 7.49 µM | 0.35% of 340,000 active; in the data active means inhibition above about 50%, passing the limit was not always enough
Starred values were filed as active, the others as inactive; i = inactive; x = no result given; + = active, no number. Shown are actives, neighbours in structure and some others; about 1.7% of the full set was active somewhere.

SMILES | ARNT-TACC3 inh | Cardio protect | aDG glyco up | Glyco luc inh | Vif imaging
COc1cc(-c2nc3cnccn3c2Nc2ccccc2)ccc1O | -2 | 6 | 0 | 16 | 17
C[C@H]1CN([C@@H](C)CO)S(=O)(=O)c2ccc(C#Cc3ccccc3)cc2O[C@H]1CN(C)C | 31 | x | x | x | x
C[C@@H]1CN([C@H](C)CO)C(=O)c2cc(N(C)C)ccc2O[C@@H](C)CCCCO[C@@H]1CN(C)C(=O)c1ccccc1 | 5 | x | x | x | x
O=C(C[C@@H]1CC[C@@H]2[C@H](COC[C@H](O)CN2Cc2ccccc2F)O1)N1CCc2ccccc2C1 | -4 | x | x | x | x
CN(C)c1ccc2c(c1)[C@@H]1C[C@@H](CC(=O)NCc3cc(F)ccc3F)O[C@H](CO)[C@@H]1O2 | + | x | x | x | x
c1ccc(CNc2ncnc3c2cnn3-c2ccccc2)cc1 | 30 | 3 | 0 | 26* | -3
CC(C)(C)c1nnc(N/N=C/c2ccccc2O)n(N)c1=O | 60* | 52* | 2 | -13 | -3
C[C@@H]1CN([C@H](C)CO)C(=O)Cc2cc(NC(=O)CCN3CCOCC3)ccc2O[C@H]1CN(C)S(=O)(=O)c1ccc(F)cc1 | -6 | x | x | x | x
COCCNC(=O)NC1(C(F)(F)F)Oc2ccc(Cl)cc2O1 (stereo not given) | -1 | 11 | 0 | -5 | 19
CCC(=O)N1CC[C@@H]2[C@@H](CO)Nc3ccc(C#Cc4cccnc4)cc3[C@@H]21 | 2 | x | x | x | x
Cc1noc(C)c1CSc1nc2[nH]ncc2c(=O)n1-c1ccccc1 | 2 | -4 | 0 | 42* | x
C[C@H]1CN([C@@H](C)CO)C(=O)Cc2cc(NC(=O)Nc3cccc4ccccc34)ccc2O[C@@H]1CN(C)Cc1ccc(Cl)c(Cl)c1 | 10 | x | x | x | x
CCCN(C)C[C@@H]1Oc2ncc(-c3cccc(C#N)c3)cc2C(=O)N([C@@H](C)CO)C[C@H]1C | -4 | x | x | x | x
C[C@H](CO)N1C[C@H](C)[C@@H](CN(C)Cc2ccc(C(=O)O)cc2)Oc2ccc(NC(=O)C3CCCCC3)cc2C1=O | 3 | x | x | x | x
CC1=CC(C)(C)N(C(=O)c2ccccc2)c2ccc(C)cc21 | -1 | -8 | 0 | -1 | x
O=C(/C=C/c1c[nH]c2ccccc12)c1cccc2ccccc12 | -12 | -10 | 0 | 30* | -4
CCC(=O)Nc1ccc2c(c1)OC[C@H](C)N(C(=O)Cc1ccccn1)C[C@@H](C)[C@@H](OC)CN(C)C2=O | -4 | x | x | x | x
Cc1ccc2c(c1)[C@H]1[C@H](CO2)[C@H](c2ccccc2)[C@]2(C)C(=O)Nc3ccccc3C(=O)N12 | -25 | -4 | 0 | 13 | -3
CCOC(=O)c1c2c3c(cccc3n(C)c1=O)C(=O)c1ccccc1-2 | 10 | 75* | 0 | 7 | -1
Cc1ccc(C(=O)N/C(=C/c2ccco2)C(=O)NCCc2c[nH]c3ccccc23)cc1 | 0 | 4 | 0 | 45* | 1
